NLRP3 yeast inh: inhibitors of NALP3 inflammasome in yeast. inhibition, % at 10 µM. hit rate 0.39% among 330,000. Yeast reconstituted NLRP3/ASC/caspase-1, beta-gal luminescence, 24 h;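 active means inhibition of 50% or more; inactive means inhibition below 50%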;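 further: plate controls were induced DMSO wells for no effect and uninduced yeast grown without galactose for full effect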
EBNA-1 inh: blocks EBNA-1 binding to DNA; EBNA-1 DNA binding, fluorescence polarization; inhibition, % at 14.8 µM; hit rate 0.34% among 300,000; AID 1950; in the data active means inhibition above about 28%
NALP1 inh: inhibitors of NALP1 inflammasome in yeast; S. cerevisiae NALP1/ASC/caspase-1 growth, X-gal OD620, 72 h; AID 2071; hit rate 0.61% among 280,000; inhibition, % at 10 µM; in the data active means inhibition mostly above about 24%, no sharp cut-off; inactive means mostly below about 32%
ZTA counter: ZTA (EBV) inhibition in EBNA-1 counter-screen. hit rate 0.15% among 320,000. inhibition, % at 11 µM. ZTA-DNA binding, fluorescence polarization. P03206; in the data active means inhibition above about 33%
Target sequence (P03206 whole entry, looked up): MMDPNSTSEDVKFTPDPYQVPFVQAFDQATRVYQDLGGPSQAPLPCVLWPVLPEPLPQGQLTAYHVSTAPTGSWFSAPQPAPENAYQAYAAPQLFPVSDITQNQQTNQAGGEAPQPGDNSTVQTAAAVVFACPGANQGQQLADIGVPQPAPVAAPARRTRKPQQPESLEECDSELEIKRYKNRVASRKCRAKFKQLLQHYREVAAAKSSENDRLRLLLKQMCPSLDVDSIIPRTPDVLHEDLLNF
PolyA inh: blocks polyadenylation in yeast reporter cells; activity score, % at 12 µM; S. cerevisiae SKY197-pL101 polyadenylation reporter, beta-gal luminescence; efflux-impaired pdr1/pdr3 knockout yeast; score 100 = 6 SD above DMSO; hit rate 0.02% among 300,000;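 active means lowest replicate activity score at least 50, where 100 means six control SD above control mean; inconclusive means lowest score under 50 but half or more replicates reach 50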;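 further: yeast exposed to compound for 9 h at 30 °C; higher score means more reporter readthrough which indicates perturbed polyadenylation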
dFosB activator: activators of mouse delta FosB homodimer; activation, % at 25 µM; purified delta FosB, TAMRA-CDK5 oligo fluorescence polarization; percent of positive-control signal above neutral wells; hit rate 0.99% among 340,000; P13346; AID 493131;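 active means mean activation above about 17%, with every replicate also reaching it, limit read from the data, passing the limit was not always enough; inconclusive means only one of the two conditions met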
Target sequence (P13346 whole entry, looked up): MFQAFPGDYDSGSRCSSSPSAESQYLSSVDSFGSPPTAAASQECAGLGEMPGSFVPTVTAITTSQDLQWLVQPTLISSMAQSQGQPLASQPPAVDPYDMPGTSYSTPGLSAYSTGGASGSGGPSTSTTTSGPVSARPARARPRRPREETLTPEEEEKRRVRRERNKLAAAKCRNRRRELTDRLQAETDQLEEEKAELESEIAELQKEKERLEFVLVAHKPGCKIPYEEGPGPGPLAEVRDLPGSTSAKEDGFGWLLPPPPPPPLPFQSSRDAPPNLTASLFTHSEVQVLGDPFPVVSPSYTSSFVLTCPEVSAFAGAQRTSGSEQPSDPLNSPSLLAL
EBNA-1 inh conf: EBNA-1 (EBV) inhibition, confirmation | shares compounds with EBNA-1 inh | Recombinant EBNA-1 DBD, Cy5-DNA fluorescence polarization | inhibition, % at 14.8 µM | hit rate 35% among 830 | AID 2292;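 active means mean inhibition across replicates above a set limit taken from the earlier primary screen, cut at about 28% in these data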;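 further: plate controls were EBNA-1 protein with DMSO for no effect and wells lacking EBNA-1 for full effect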
ZTA DNA inh trip: counter-screen for EBNA-1 inhibitors: Epstein-Barr virus ZTA inhibitors, triplicate; AID 2328; Zta-ZRE DNA binding, Cy5 fluorescence polarization; 830 tested, under 10 active; shares compounds with EBNA-1 inh; inhibition, % at 11.1 µM;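 active means mean inhibition over triplicates above a set limit taken from the primary EBNA-1 screen, cut at about 37% in these data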;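 further: purified full length Zta protein with Cy5 labeled ZRE DNA probe; 0% = Zta with DMSO and 100% = wells lacking Zta protein; inhibitors lower polarization by freeing the labeled DNA probe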
An asterisk follows results filed as active; u = inconclusive; x = no result shown. The list is not random: actives were taken first. Their share in the collection is about 2.2%.

SMILES	NLRP3 yeast inh	EBNA-1 inh	NALP1 inh	ZTA counter	PolyA inh	dFosB activator	EBNA-1 inh conf	ZTA DNA inh trip
O=C(CSc1n[nH]c(=O)[nH]c1=O)NC1CC1	8	59*	12	27	17	-4	4	-1
COc1ccc(N=Cc2ccccc2O)cc1	x	x	x	x	x	-3	x	x
CC(C)c1ccc(NC(=O)C(c2ccc3c(c2)OCO3)N2CCCCC2)cc1 (centres undefined)	31	-7	6	8	-13	-2	x	x
Cc1cnc(C(=O)Nc2ccc(S(=O)(=O)N(C(C)C)C(C)C)cc2)cn1	24	28*	21	0	1	-7	-1	0
CC(C)NC(=O)C(Sc1ccccc1)c1ccccc1 (centres undefined)	4	39*	8	-6	-5	-12	1	1
O=C1NC[C@H](CC2CCCCC2)N(CCc2cccc(F)c2)C1=O	12	14	x	-3	-21	6	x	x
CCCCN(CC)CCCNC(=S)Nc1ccc2nc(N3CCN(CC)CC3)cc(C)c2c1	23	1	6	2	-4	14	x	x
CCOc1ccc(Nc2ncnc3c2nnn3Cc2ccccc2)cc1	21	36*	0	-2	5	-9	9	-8
O=C(Cn1nnc(-c2ccccc2F)n1)NCCc1ccccc1	16	8	-12	3	-7	-13	x	x
O=C(/C=C/c1cccc(Br)c1)c1ccc2c(c1)OCO2	29	-3	-2	20	-10	-2	x	x
O=C(N/C(=C/c1ccc(Br)cc1)c1nc2ccccc2[nH]1)c1ccco1	5	31*	-10	18	-3	3	82*	18
CCC1(CC)C(=O)N(C)C(=O)NC1=NCc1ccccc1	4	-8	10	4	6	-1	x	x
CN(CCCC(=O)N1CCN(c2ncccn2)CC1)S(=O)(=O)c1ccc(F)cc1	-4	x	x	x	x	-5	x	x
COc1cc(OCC(N)=O)cc(OC)c1OC	12	-6	21	2	-14	-2	x	x
Cc1c(C)n(Cc2ccc(F)cc2)c2ccc(C(=O)NCCCN3CCOCC3)cc12	1	6	21	5	24	-1	x	x
CCOc1ccc(C2NC(=O)CCC2[N+](=O)[O-])cc1 (centres undefined)	27	-14	6	-17	11	-3	x	x
COc1ccccc1NC(=O)c1c(N=Cc2c(O)ccc3ccccc23)cnn1C	-11	39*	-3	8	-5	-20	9	2
CCOc1ccc(NC(=O)c2cccc(NC(=O)c3ccccc3)c2)cc1	12	46*	3	0	7	3	37*	-3
CC(C)CCNC(=O)CCCn1c(=O)[nH]c2ccc(Br)cc2c1=O	9	-19	17	0	-12	-4	x	x
Cc1ccc(N(Cc2ccc(C(=O)NC3CCCCC3)cc2)S(C)(=O)=O)cc1C	13	31*	44	-4	4	7	34*	-14
COc1ccc(-c2cc(CCCC(=O)NCCc3ccc(OC)cc3OC)no2)cc1	12	36*	-12	1	-2	-3	46*	13
CCOC(=O)C(=CNc1ccc(N2CCCCC2)c(S(=O)(=O)Nc2ccccc2OC)c1)C(=O)OCC	x	x	x	x	x	0	x	x
COc1ccccc1Nc1nnc(SCC(=O)NC(=O)Nc2ccc3c(c2)OCCO3)s1	4	36*	13	5	-10	u	15	11
NS(=O)(=O)c1ccc(CCNC(=O)C2CCC(CNS(=O)(=O)c3ccc(Br)s3)CC2)cc1 (centres undefined)	8	59*	-1	-13	-11	4	24	-6
CN(c1ccc(OCC(=O)Nc2nc3ccccc3s2)cc1)S(=O)(=O)c1ccccc1	-7	47*	32	12	-12	10	23	8
SMILES	NLRP3 yeast inh	EBNA-1 inh	NALP1 inh	ZTA counter	PolyA inh	dFosB activator	EBNA-1 inh conf	ZTA DNA inh trip
CN(c1ccccc1C(=O)Nc1ccc(CC#N)cc1)S(=O)(=O)c1ccccc1	2	2	15	7	1	1	x	x
COC(=O)C(C(=O)OC)c1ccc(NC(=O)c2cccc(Cl)c2)cc1	-4	60*	-18	-3	-10	-5	49*	0
Fc1cccc(F)c1/C=C/c1ccc2ccccc2n1	8	-6	18	2	-29	-14	x	x
CCc1nc(N)nc(N)c1-c1ccc(N(C)Cc2ccccc2)c([N+](=O)[O-])c1	x	x	x	x	x	-5	x	x
O=C(COC(=O)/C=C/c1cccc(C(F)(F)F)c1)Nc1cccc2ccccc12	6	5	0	-9	5	5	x	x
O=C(Cc1cccc2ccccc12)Nc1ccc(-c2cc3ccccc3oc2=O)cc1	-15	29*	41	5	-16	-2	22	7
CCN1CCN(C(=O)N(CC(=O)Nc2ccc(C(N)=O)cc2)S(=O)(=O)c2ccc(C)cc2)CC1	9	x	x	x	18	-4	x	x
COCCCNC(=O)c1ccc(Cn2c(=O)c3ccccc3n(Cc3ccccc3C#N)c2=O)cc1	9	33*	-8	6	-11	4	11	1
COc1cccc(/C=N/NC(=O)C(=O)Nc2ccccc2OC(F)(F)C(F)F)c1	11	30*	18	13	-1	13	24	5
Cc1ccc(S(=O)(=O)N(CC(=O)N/N=C\c2cccs2)c2cccc3cccnc23)cc1	15	32*	24	-5	-11	5	28*	-4
O=C(Nc1ccc(NC(=O)c2ccco2)cc1)c1ccc2c(c1)OCO2	-2	2	18	15	11	-6	x	x
CC1CCCC(C)N1S(=O)(=O)c1ccc(NC(=O)CCn2cnc3ccccc3c2=O)cc1 (centres undefined)	8	48*	1	-9	13	12	52*	2
COc1ccccc1N(C)S(=O)(=O)c1ccc(C(=O)NC2=NCCS2)cc1	7	45*	-49	0	10	15	2	7
Cc1cccc(NC(=S)N(C)C)c1C	16	5	23	6	-3	0	x	x
O=C(CCCn1c(=S)[nH]c2cc3c(cc2c1=O)OCO3)NCc1ccccc1Cl	17	0	-3	1	25	4	x	x
CN1C(=O)CC(C(=O)Nc2ccccc2F)SC1=Nc1ccc2c(c1)OCO2 (centres undefined)	14	28*	5	-2	5	7	50*	4
CCCN(CCC)CC(O)Cn1cc(/C=C/C(=O)c2ccccc2)c2ccccc21 (centres undefined)	x	x	10	x	6	-7	x	x
